KLF5 inh = kruppel-like factor 5 inhibition; AID 1700; inhibition, % at 5 µM; DLD-1 KLF5 promoter-luciferase reporter, luminescence; 0.23% of 290,000 active;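 active = inhibition above a per-plate limit of that plate's mean compound inhibition plus 3 SD, cut at about 60% in these data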;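 note: higher means less KLF5 promoter-driven luciferase light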
APP 5UTR inh = APP translation inhibition; inhibition, % at 2 µM; SH-SY5Y APP 5'UTR-luciferase reporter, luminescence; 0.82% of 190,000 active;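 active = inhibition above a set limit, derived from the sample mean plus 3 SD, cut at about 45% in these data; inconclusive = one replicate passes the limit while the other fails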
aSyn 5UTR inh = 5' untranslated region of α-synuclein, MLPCN primary screen; alpha-synuclein 5'UTR reporter, inhibitor activity; inhibition, % (tested at 7.5 µM); 0.82% of 300,000 active; in the data active = inhibition above about 60%; inconclusive = no clear call, values can overlap the other calls;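 note: H4 neuroglioblastoma cells stably carrying SNCA 5'UTR luciferase fusion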
IEC-6 tox = kills IEC-6 intestinal cells in KLF5 counter-screen; IEC-6 cytotoxicity, luminescence viability; inhibition, % at 5 µM; 0.78% of 290,000 active; AID 1825; in the data active = inhibition above about 22%
Ba/F3 V617F tox = lowers viability of Ba/F3 cells expressing EpoR and JAK2V617F; ATP luminescence; inhibition, % at 5.6 µM; 1.1% of 220,000 active;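 active = inhibition above the campaign mean plus 3 SD over all tested compounds, cut at about 24% in these data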;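 note: cytokine-independent growth of Ba/F3 cells driven by EpoR plus mutant JAK2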
BaF3 parental = reduces parental Ba/F3 cell viability, JAK2V617F counter-screen; CellTiter-Glo ATP luminescence; inhibition, % at 5.6 µM; 1.1% of 220,000 active; AID 1486;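 active = inhibition above a per-campaign cutoff, the mean inhibition of all tested compounds plus 3 SD, cut at about 27% in these data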
Of the large screens only hits and unclear results are named; the others gave an inactive call. An excerpt weighted towards active compounds, which were near 2.1% of everything screened.

CCCn1c2c(c(=N)c3c1CCC3)CCC2	Ba/F3 V617F tox 46, BaF3 parental 54 (no result: APP 5UTR inh)
CC(C)CCOC(=O)C[N+](C)(C)CCOC1CC2CCC1(C)C2(C)C (stereo unspecified)	Ba/F3 V617F tox 90, BaF3 parental 76
Cc1cccc(NC(=S)N=Nc2c(O)[nH]c3ccccc23)c1	APP 5UTR inh 45, IEC-6 tox 38
CCN(CC)CCNC(=O)c1cc2c(-c3ccc(Cl)cc3)nn(C)c2s1	none
Nc1cc(C(=O)O)ccc1Sc1ccccc1C(=O)O	none
COc1ccc2nc(N=Nc3c(O)ccc4ccccc34)sc2c1	APP 5UTR inh 69.3
Cc1ccc(-n2nc3c(=O)n(CCCC(=O)NCc4ccc(Cl)cc4)nc(C)c3c2C)cc1	aSyn 5UTR inh 62 (no result: APP 5UTR inh, Ba/F3 V617F tox, BaF3 parental)
CCCn1c(=S)[nH]c2sc3c(c2c1=O)CCCC3	none (no result: APP 5UTR inh, Ba/F3 V617F tox, BaF3 parental)
Cc1ccccc1NC(=S)N(CCCN1CCCCC1)Cc1ccco1	none
CCSc1ccc2cc(OC)ccc2[n+]1CC	Ba/F3 V617F tox 82, BaF3 parental 88
COCCC(=O)N1CCCC(CNS(=O)(=O)c2ccc(OC)cc2)C1 (stereo unspecified)	BaF3 parental 90
COc1ccc(C(=O)CCc2nc3ccccc3s2)cc1	none (no result: APP 5UTR inh)
Cc1coc2c1C(=O)C(=O)c1c-2ccc2c1CCCC2(C)C	aSyn 5UTR inh 63
Cc1cc2oc(C(=O)NCc3ccccc3)cc(=O)c2cc1C	IEC-6 tox 22 (no result: APP 5UTR inh, Ba/F3 V617F tox, BaF3 parental)
COc1cc2c(cc1NC(=O)c1cccc([N+](=O)[O-])c1)oc1ccccc12	aSyn 5UTR inh 80.9
Cc1ccc(NC(=O)O/N=C/c2c(C)nn(C(C)(C)C)c2C)cc1Cl	aSyn 5UTR inh 77 (no result: APP 5UTR inh)
COc1ccc(-c2cc(-c3ccc(C)cc3)n[nH]2)c(O)c1	none (no result: APP 5UTR inh, Ba/F3 V617F tox, BaF3 parental)
COc1ccc(-c2cc(C(F)F)n3ncc(C(=O)N4CCc5ccccc54)c3n2)cc1	APP 5UTR inh 87, aSyn 5UTR inh inconclusive
COc1ccc(/C=N/NS(=O)(=O)c2ccc(C)cc2)cc1OC(=O)c1ccccc1	none (no result: aSyn 5UTR inh)
CCc1nnc(N/N=C/c2ccc(N3CCC(C)CC3)c([N+](=O)[O-])c2)n1N	none
O=[N+]([O-])c1ccc(N/N=C/c2sc(N3CCOCC3)nc2-c2ccccc2)c(S(=O)(=O)Nc2ccc(Cl)cc2)c1	aSyn 5UTR inh 76
COc1ccc2cc(/C=N/NC(=O)c3ccc(CN(c4cccc(Cl)c4Cl)S(C)(=O)=O)cc3)c(Cl)nc2c1	aSyn 5UTR inh 67
Cc1ccc(CNc2nc3ccccc3s2)s1	aSyn 5UTR inh 78
Cc1nn(Cc2cccc(F)c2)c(C)c1NC(=O)c1ccc(COc2ccccc2Cl)cc1	aSyn 5UTR inh 69
CCn1c(=N)c(C(=O)NC)cc2c(=O)n3cccc(C)c3nc21	none (no result: KLF5 inh, aSyn 5UTR inh, IEC-6 tox, Ba/F3 V617F tox, BaF3 parental)
CCc1ccc(C(=O)/C=C/c2ccc([N+](=O)[O-])o2)cc1	APP 5UTR inh 54
CC(C)CC(=O)NC(c1ccccc1Cl)c1c(O)ccc2ccccc12 (stereo unspecified)	none
O=c1cc(CN2CC(O)Cc3ccc4ccccc4c32)nc2sccn12 (stereo unspecified)	none
Cc1csc(NC(=O)c2cc3c(s2)CCCC3)n1	none
Cc1nc(NCc2ccco2)[nH]c(=O)c1CCC(C)C	none
O=C(CSc1ccc(-c2cccs2)nn1)c1cccs1	none
Cc1cccc(-c2nnc3n2N=C(c2ccccc2)CS3)c1	aSyn 5UTR inh 63
COc1cc(/C=C2/SC(=S)N(CC(=O)NC(C)(C)C)C2=O)cc(OC)c1OC	none
O=C(/C=C/c1ccc(O)c(O)c1)c1ccccc1O	Ba/F3 V617F tox 84, BaF3 parental 40 (no result: APP 5UTR inh)
COc1cc(O)ccc1/C=N/NC(=O)c1ccc([N+](=O)[O-])cc1	none
NC(=O)c1nsc(C(=O)N(c2ccc3c(c2)OCO3)C(C(=O)NCC2CCCO2)c2ccc(F)cc2)c1N (stereo unspecified)	none (no result: APP 5UTR inh, Ba/F3 V617F tox, BaF3 parental)
CCC(C)N1C(=O)CN(C2CCCCCC2)C(=O)C1c1ccccc1F (stereo unspecified)	none
NNC(=O)c1oc2ccccc2c1-n1cccc1	APP 5UTR inh 62
CCN(C(=O)COC(=O)c1cc(=O)[nH]c2ccccc12)C1CCS(=O)(=O)C1 (stereo unspecified)	none (no result: APP 5UTR inh)
COc1ccc(C2Oc3ccccc3C3=C2C(c2cccs2)n2ncnc2N3)cc1 (stereo unspecified)	none
COc1cc(-c2nnc(SCC(=O)N(Cc3ccccc3)C(C)(C)C)o2)cc(OC)c1OC	BaF3 parental 96
C=C(C)COc1ccc(-c2n[nH]c(C)c2-c2ccc(Br)cc2)c(O)c1	APP 5UTR inh 67.0
CCCCOc1ccc(Br)cc1CSC(=N)N	APP 5UTR inh 52, Ba/F3 V617F tox 30, BaF3 parental 34
CCOc1ccccc1C(=O)N(CCC(=O)OC)c1ccccn1	none
CCC(C)(C)NC(=O)CCCSc1nc2ccccc2s1	none
O=C(NN=C1CCCC1)c1n[nH]c2c1CCCC2	APP 5UTR inh 92.0
Oc1c(I)cc(Cl)c2cccnc12	none
CCc1ccc(-c2nc(CSCC(=O)NCc3ccco3)c(C)o2)cc1	APP 5UTR inh 47, aSyn 5UTR inh 77
c1ccc2c(c1)CC(N1CCCCC1)c1ccccc1S2 (stereo unspecified)	aSyn 5UTR inh 90 (no result: KLF5 inh, APP 5UTR inh, IEC-6 tox, Ba/F3 V617F tox, BaF3 parental)
CCOc1ccc(N/C(N)=N/c2nc(CSc3nnc(C)s3)cc(=O)[nH]2)cc1	aSyn 5UTR inh 84 (no result: APP 5UTR inh)
Cc1cc(-c2nnc(SCC(=O)Nc3c(C)cccc3C)n2N)n[nH]1	none (no result: APP 5UTR inh, Ba/F3 V617F tox, BaF3 parental)
COc1ccc(NC(=O)N2CCN(C(=O)C3CCCO3)CC2)cc1 (stereo unspecified)	none (no result: APP 5UTR inh, Ba/F3 V617F tox, BaF3 parental)
C/C(=N\Nc1ccc(Cl)c(C(=O)O)c1)c1ccccn1	none (no result: APP 5UTR inh)
Cc1nnc(SCc2cc(=O)[nH]c(/N=C(\N)Nc3ccccc3)n2)s1	none (no result: APP 5UTR inh)
COc1ccc(-c2nc(N)n(C(=O)c3cccs3)n2)cc1	none
Cc1ccc(C)c(SCC(=O)c2ccc[nH]2)c1	none
COc1cccc(NC(=O)NC(C)C2CC3CCC2C3)c1 (stereo unspecified)	none
O=C(N/N=C/C(Br)=C\c1ccccc1)c1ccc2nc[nH]c2c1	APP 5UTR inh 83
COc1ccc(C(=O)Nc2ccc(N3CCN(C(=O)c4ccccc4)CC3)cc2)cc1[N+](=O)[O-]	none
CC(C)COCc1ccc(O)c2ncccc12	aSyn 5UTR inh 96
Cc1ccc(C(=O)NC(=S)N2CCN(C)CC2)cc1	APP 5UTR inh 52
CS(=O)(=O)N(CC(=O)N1CCCCCC1)c1cccc([N+](=O)[O-])c1	none (no result: APP 5UTR inh, Ba/F3 V617F tox, BaF3 parental)
CCOC(=O)C1CC2CC(C1)CN(C(=O)C1CCCCC1)C2 (stereo unspecified)	none
Cc1ccc(-c2cc(C(F)F)n3ncc(C(=O)N4CCc5ccccc54)c3n2)cc1	APP 5UTR inh 87.4
CCC1C/C(=C\c2cccnc2)C(=O)/C(=C/c2cccnc2)C1 (stereo unspecified)	APP 5UTR inh 95, IEC-6 tox 30 (no result: aSyn 5UTR inh)
COc1ccc2[nH]c(C)c(CCN(Cc3cccs3)C(=S)Nc3ccccc3)c2c1	Ba/F3 V617F tox 34, BaF3 parental 46

Screens as filed in PubChem.
